# Sampled rows, rich in hits. Any-hit rate of the full collection: about 1.2%.
# HTT aggregate = qHTS Multiplex Assay to Identify Dual Action Probes in a Cell Model of Huntington: Aggregate Formation (GFP); AID 1688, 2009; Potency, µM (highest dose often 46.1 µM), inactives show at the top dose activity change, negative = inhibition, usual class: inhibitors; 220,000 tested, 1.1% active; PC12 HttQ103-GFP aggregates, Acumen cytometry, 40 h; also: potency is read from the fitted curve at half-maximal effect; % is scaled to controls: 0 for no effect and ±100 for the full control effect; nearly all actives have a fitted effect of over 60% in size
#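 Steps: seed 1500 PC12 HTTQ103-GFP cells/well; add tebufenozide, 100 nM final; add compound titration; add ATPLite reagent; quantify GFP aggregates by laser scanning cytometry.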
# HTT cytoprotect = qHTS Multiplex Assay to Identify Dual Action Probes in a Cell Model of Huntington: Cytoprotection (ATP) | PC12 HTT-Q103 induced, cytoprotection, ATP luminescence, 40 h | Potency, µM (series often up to 56.4 µM), without a hit: cytoprotection (ATP increase), hits mostly activators | 230,000 tested, 0.14% active; also: potency is read from the fitted curve at half-maximal effect; % of control where 0% means no effect; nearly all actives have a fitted effect of over 45% in size
#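 Huntington model: PC12 line, ecdysone-inducible HTTQ103 exon1–GFP, tebufenozide 100 nM. Test articles in a dose series. Endpoint luminescence from cellular ATP.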
# aGal spleen mod = qHTS Assay for Inhibitors and Activators of Human alpha-Galactosidase From Spleen Homogenate. 240,000 tested, 0.008% active. human spleen homogenate, 4MU-alpha-Gal fluorescence, 40 min. Potency, µM (titrated, usually from 80 µM), inactives show top-dose activity change, negative = inhibition, hits mostly inhibitors. AID 2107, 2009;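 also: potency is read from the fitted curve at half-maximal effect; 0% = enzyme with vehicle and -100% = no enzyme basal signal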
# Target sequence (P06280 32-429 limits assumed): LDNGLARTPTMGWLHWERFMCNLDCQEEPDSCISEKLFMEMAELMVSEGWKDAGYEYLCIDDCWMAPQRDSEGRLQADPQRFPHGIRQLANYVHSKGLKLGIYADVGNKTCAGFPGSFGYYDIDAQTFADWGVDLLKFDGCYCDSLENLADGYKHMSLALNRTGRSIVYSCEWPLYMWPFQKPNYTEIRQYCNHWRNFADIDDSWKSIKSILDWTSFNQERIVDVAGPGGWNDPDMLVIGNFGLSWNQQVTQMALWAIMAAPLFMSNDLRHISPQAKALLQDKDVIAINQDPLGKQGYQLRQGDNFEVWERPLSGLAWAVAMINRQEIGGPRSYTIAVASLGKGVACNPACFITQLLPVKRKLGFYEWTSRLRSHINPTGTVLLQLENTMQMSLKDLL
#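 Inhibition or activation of alpha-galactosidase in human spleen homogenate is scored by 4-MU fluorescence after 40 min at 37C, pH 5.0, with 1 mM substrate. AC50s come from concentration-response fitted to the Hill equation.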
# GLA inh pH 4.5 = qHTS Assay for Inhibitors of Human alpha-Galactosidase at pH 4.5; Alpha-galactosidase A (Homo sapiens), P06280; purified enzyme, 4-MU-alpha-Gal fluorescence, pH 4.5; activity change, negative = inhibition, % at 105 µM; 230,000 tested, under 10 active; AID 1467, 2008;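 also: 0% = full activity with enzyme and -100% = basal without enzyme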
# PKM2 act = qHTS Assay for Activators of Human Muscle isoform 2 Pyruvate Kinase. Pyruvate kinase PKM (Homo sapiens), P14618. purified PKM2, Kinase-Glo ATP luminescence, activation; response scale: 0% is enzyme alone, no compound. Potency, µM (doses to about 57.5 µM), without a hit: at the highest dose activation, most hits filed as activators. 260,000 tested, 0.34% active. AID 1631, 2009; also: potency is read from the fitted curve at half-maximal effect; % is scaled to controls: 0 for no effect and ±100 for the full control effect; nearly all actives have a fitted effect of over 55% in size
#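 Purified hPK-M2 (>95% pure) converted ADP (0.1 mM final) to ATP with 0.5 mM PEP in 50 mM imidazole pH7.2, KCl, MgCl2, Tween 20, BSA; 1 h at room temperature. ATP detected by Kinase-Glo luminescence.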
# Numbers without * were called inactive; ? = inconclusive; nt = not tested or not shown; [ ] = remark or other dose. Calls follow the shape of the dose curve; as a rule, active = well fitted curve in the direction sought with a large enough effect; inconclusive = small, poorly fitted or top-dose-only effect, or another doubt; inactive = no such curve, though single readings can be large; an effect the other way counts as inactive or inconclusive.
SMILES,HTT aggregate,HTT cytoprotect,aGal spleen mod,GLA inh pH 4.5,PKM2 act
C[C@H]1Cc2c(COc3ccccc3)nc3c(c2CO1)CN(S(=O)(=O)c1ccc2c(c1)OCCN2C)CC3,nt,-8%[10 µM],-10%[17.5 µM],9,-1%[11.5 µM]
O=C1CCc2cc(S(=O)(=O)N3CCN(c4ccccc4F)CC3)ccc2N1,?,1%,3%,9,4%
Cc1ccc(NC(=O)c2cc(N3C(=O)C=CC3=O)ccc2Cl)cc1C,16%,7%[10 µM],-5%,9,4µM*
O=S(=O)(Nc1cc(Sc2cccc3cccnc23)c(O)c2ccccc12)c1ccc(F)cc1,22µM*,nt,0%,-4,?
CC1(C)CC(N2CCN(c3ccccc3)CC2)=CC(=[N+]2CCCC2)C1,4µM*,-36%[10 µM],6%,-1,-5%
Cc1cc(NC(=O)CSc2nc3ccccc3cc2C#N)no1,nt,nt,nt,nt,21%
O=C(CN1CCOCC1)Nc1nc(-c2ccc3c(c2)CCN3S(=O)(=O)c2ccccc2)cs1,?,-17%[10 µM],12%,-12,-3%
O=C(c1ccc(Cl)cc1)N1CCC(O)(CSc2ccc(Cl)cc2Cl)CC1,10µM*,37%[10 µM],1%,-24,13%
Cc1nn(-c2ccccc2)c2c1C(c1ccc([N+](=O)[O-])cc1)N1C(=N2)C(=O)Nc2ccccc21 (configuration not stated),13µM*,-19%[10 µM],-20%,-29,1%
COc1ccccc1NS(=O)(=O)c1cc2c(cc1C)NC(=O)CO2,nt,nt,nt,nt,7.1µM*
Cc1cc(SCc2ccccc2F)nc(=O)[nH]1,nt,nt,nt,nt,16µM*
CN(C)c1nc(NC2CCC(NC(=O)c3ccc(F)c(F)c3)CC2)nc2ccccc12 (configuration not stated),nt,nt,1%,nt,nt
COC(=O)[C@@]1(Cc2ccc(F)cc2)[C@H]2c3cc(C(=O)N(C)C)n(Cc4ccc(C)o4)c3C[C@H]2CN1C(=O)c1ccccc1,nt,-35%,0%,-3,7.1µM*
CCCNC(=O)c1cc2c3ccccc3n(C)c2s1,-5%,8%[10 µM],4%,-4,-9%
Cc1cccc(-n2c(SCC(=O)N3CC(=O)Nc4ccccc43)nc3ccccc3c2=O)c1C,?,0.89µM*,-14%,-6,1%
CCOC(=O)c1c(-c2ccc(C)o2)csc1NC(=O)CSc1nncs1,2%[9.22 µM],26%,2%,-11,8.9µM*
CCCCCCCC1=Cc2ccc(F)cc2C(C(C(C)=O)C(=O)OC)N1C(=O)OC (configuration not stated),nt,0%,6%,-3,-8%[11.5 µM]
Brc1ccc2ncnc(Nc3ccc(N4CCOCC4)cc3)c2c1,8.9µM*,5%,-9%,-2,0%
Cc1occc1-c1nnc(SCC(=O)N2CCOCC2)n1Cc1ccco1,10%,-1%[10 µM],1%,9,25µM*
CN(C)S(=O)(=O)Oc1cccc(C(=O)Nc2ccc(Cl)c(Cl)c2)c1,13µM*,-46%,-4%,-11,-3%
OC[C@@H]1O[C@@H](n2cnc3c(NC4CCCCC4)ncnc32)[C@@H](O)[C@H]1O,nt,-33%[1.9 µM],nt,nt,nt
O=S(=O)(c1ccccc1Br)N(Cc1ccccc1)Cc1ccco1,nt,nt,2%,nt,nt
COc1ccc(NS(=O)(=O)c2ccc(Oc3ncccn3)cc2)cc1,11µM*,-35%,4%,2,2%
COc1cc(NC(=O)c2cc3c(C)nc4ccccc4c3o2)cc(OC)c1OC,?,-4%,1%,-12,-7%
Cc1ccc(-n2c(SCC(=O)NCc3ccco3)nc3nc4c(cc3c2=O)COC(C)(C)C4)cc1,-30%,5%,7%,-14,14µM*
SMILES,HTT aggregate,HTT cytoprotect,aGal spleen mod,GLA inh pH 4.5,PKM2 act
Cc1ccc(/C=c2/sc3n(c2=O)CCCN=3)o1,14%,7%[10 µM],-3%,-2,12%
COC(=O)[C@@H]1CCCN1C(=O)[C@@H](C)CO,nt,12%[10 µM],10%[17.5 µM],nt,nt
COc1ccc(C(=O)NN/C(C)=C/C(=O)C(F)(F)C(F)(F)C(F)(F)F)cc1,11µM*,41%[10 µM],12%,-10,-10%
CC(=O)Oc1cc(-c2coc3cc(OC(C)=O)c(OC(C)=O)c(OC(C)=O)c3c2=O)cc(OC(C)=O)c1OC(C)=O,nt,nt,3%,-2,nt
c1ccc(CCNc2ncnc3nc[nH]c23)cc1,11µM*,-27%[0.074 µM],3%,-3,1%
O=C(NNC(=O)c1cccs1)c1ccco1,-15%[9.22 µM],4%[10 µM],19%,-2,-1%
Cc1cccc(C)c1NC(=S)NCCSc1ccc(Cl)cc1,11µM*,0%,-7%,1,1%
C=CC[C@@H]1C=C[C@H](O/N=C(\C)CCN2CCc3nc(-c4ccccc4)c(-c4ccccc4)cc3C2)[C@H](CO)O1,nt,-9%[10 µM],4%[17.5 µM],nt,nt
Fc1cccc(F)c1/C=N/N1CCOCC1,1%,-5%,5%,-4,6%
Cc1cccc(NC(=S)NCCc2c[nH]c3ccccc23)c1,11µM*,9%[10 µM],3%,-8,5%
Cn1c(Cn2cnc(Cl)c2Cl)nc2ccccc21,8%[9.22 µM],?,-1%,-4,25µM*
Cc1nn(CCC(=O)N2CCN(S(=O)(=O)c3ccc(Cl)cc3)CC2)c(C)c1C,nt,nt,nt,nt,22µM*
N#Cc1cccc(NC(=O)N2CC[C@@]3(CCCN(C(=O)c4ccco4)C3)C2)c1,nt,2%,9%,nt,nt
COc1ccc(NC(=O)c2sc(SC)nc2N)cc1,nt,-26%[10 µM],-1%,3,-12%
CC(=O)O[C@@H]1CC[C@]2(C)C(=C[C@@H]([C@@H]3C=C4C[C@@H](OC(C)=O)CC[C@]4(C)C4=C3[C@H]3C[C@@H]5O[C@@]6(CC[C@H](C)CO6)[C@@H](C)[C@@H]5[C@@]3(C)CC4)C3=C2CC[C@@]2(C)[C@H]4[C@@H](C)[C@]5(CC[C@H](C)CO5)O[C@@H]4C[C@H]32)C1,nt,-11%[10 µM],nt,nt,nt
CNC(=O)c1nnsc1S(=O)c1ccc(Cl)cc1 (configuration not stated),14µM*,-142%,-12%,-4,nt
Cc1ccc(SCC(=O)c2c(C)nc3ccccn23)cc1,14µM*,-79%,3%,-8,0%
Cc1ccc(NC(=S)NCCC2=CCCCC2)cc1,13µM*,-84%,1%,-7,-5%
COC(=O)c1ccc2c(c1)C(C)(C)C(/C=C/c1ccc(OC)c(OC)c1OC)=[N+]2C,11µM*,-90%,9%,-7,25%
